Among the data in paper PMC11062922 (Nature Chemical Biology, 2023) are potency estimated from few doses values, retold here.

Like-named read-outs stand apart in the source and are kept apart here.

Common to all, as to design: species or system human, MV4-11 + K-562 + COLO205 + SK-N-BE2 + OVCAR-8
Assay [1] concerns BMP2K. The following applies: read-out: apparent Kd; compound concentrations: 100 nM and 1000 nM (sheet 'Samples'), CATDS: 0.35520277596049099; n = 1.
Assay [2] deals with MYLK3. The following applies: read-out: apparent Kd; compound concentrations: 100 nM and 1000 nM (sheet 'Samples'), CATDS: 0.39880703654606497; n = 1.
The subject of assay [3] is TNIK. The conditions noted are these: read-out: apparent Kd, n = 1.
Assay [4] relates to BMPR2. The conditions noted are these: read-out: apparent Kd; compound concentrations:100 nM and 1000 nM (sheet 'Samples'); n = 1.
In assay [5] the test system is CDC42. The following applies: read-out: apparent Kd; compound concentrations:100 nM and 1000 nM (sheet 'Samples'); n = 1.
Assay [6] deals with CLK4. The following applies: read-out: apparent Kd; compound concentrations:100 nM and 1000 nM (sheet 'Samples'); n = 1.
Assay [7] relates to AURKA. The following applies: read-out: apparent Kd; compound concentrations:100 nM and 1000 nM (sheet 'Samples'); n = 1.
In assay [8] the test system is AURKB. The following applies: read-out: apparent Kd; compound concentrations:100 nM and 1000 nM (sheet 'Samples'); n = 1.
The test system of assay [9] is DDR1. The following applies: read-out: apparent Kd; compound concentrations:100 nM and 1000 nM (sheet 'Samples'); n = 1.
Assay [10] concerns DDR2. The conditions noted are these: read-out: apparent Kd; compound concentrations:100 nM and 1000 nM (sheet 'Samples'); n = 1.
The test system of assay [11] is FLT3. The following applies: read-out: apparent Kd; compound concentrations:100 nM and 1000 nM (sheet 'Samples'); n = 1.
Assay [12] relates to FLT4. The following applies: read-out: apparent Kd; compound concentrations:100 nM and 1000 nM (sheet 'Samples'); n = 1.
Assay [13] concerns MET. The conditions noted are these: read-out: apparent Kd; compound concentrations:100 nM and 1000 nM (sheet 'Samples'); n = 1.
Assay [14] relates to PLK4. The conditions noted are these: read-out: apparent Kd; compound concentrations:100 nM and 1000 nM (sheet 'Samples'); n = 1.
Assay [15] relates to RET. The conditions noted are these: read-out: apparent Kd; compound concentrations:100 nM and 1000 nM (sheet 'Samples'); n = 1.
The test system of assay [16] is TGFBR2. The following applies: read-out: apparent Kd; compound concentrations:100 nM and 1000 nM (sheet 'Samples'); n = 1.
For assay [17], the system named is TNK1. The following applies: read-out: apparent Kd; compound concentrations:100 nM and 1000 nM (sheet 'Samples'); n = 1.
For assay [18], the system named is BCR. The following applies: read-out: apparent Kd; compound concentrations:100 nM and 1000 nM (sheet 'Samples'); n = 1.
Assay [19] has as its system GAK. The following applies: read-out: apparent Kd; compound concentrations:100 nM and 1000 nM (sheet 'Samples'); n = 1.
Assay [20] has as its system MAPK10. The following applies: read-out: apparent Kd; compound concentrations:100 nM and 1000 nM (sheet 'Samples'); n = 1.
Assay [21] relates to MAPK9. The following applies: read-out: apparent Kd; compound concentrations:100 nM and 1000 nM (sheet 'Samples'); n = 1.
Assay [22] has as its system NQO2. The conditions noted are these: read-out: apparent Kd; compound concentrations:100 nM and 1000 nM (sheet 'Samples'); n = 1.
Assay [23] has as its system PIK3CD. The following applies: read-out: apparent Kd; compound concentrations:100 nM and 1000 nM (sheet 'Samples'); n = 1.
Assay [24] relates to PRKD1. The following applies: read-out: apparent Kd; compound concentrations:100 nM and 1000 nM (sheet 'Samples'); n = 1.
In assay [25] the test system is PRKD2. The following applies: read-out: apparent Kd; compound concentrations:100 nM and 1000 nM (sheet 'Samples'); n = 1.
In assay [26] the test system is PRKD3. The following applies: read-out: apparent Kd; compound concentrations:100 nM and 1000 nM (sheet 'Samples'); n = 1.
The subject of assay [27] is RIPK2. The conditions noted are these: read-out: apparent Kd; compound concentrations:100 nM and 1000 nM (sheet 'Samples'); n = 1.
Assay [28] deals with SIK3. The conditions noted are these: read-out: apparent Kd; compound concentrations:100 nM and 1000 nM (sheet 'Samples'); n = 1.
Assay [29] deals with STK16. The conditions noted are these: read-out: apparent Kd; compound concentrations:100 nM and 1000 nM (sheet 'Samples'); n = 1.
Assay [30] deals with TGFBR1. The conditions noted are these: read-out: apparent Kd; compound concentrations:100 nM and 1000 nM (sheet 'Samples'); n = 1.
For assay [31], the system named is ZAK. The following applies: read-out: apparent Kd; compound concentrations:100 nM and 1000 nM (sheet 'Samples'); n = 1.

For the compound `Nc1cccc(-c2ccc3c(N)n[nH]c3c2)c1` [GSK2193613A], the potency estimated from few doses was 1270 nM in [1]; 1020 nM in assay [2]; 2310 nM in assay [3] (compound concentrations: 100 nM and 1000 nM (sheet 'Samples'), CATDS: 0.27194394843596698).
Consider `O=C1Nc2ccc(C(=O)c3ccco3)cc2C1=Cc1cc(Cl)c(O)c(Cl)c1` [GW406108X], for which the potency estimated from few doses in assay [4] is 15.8 nM; in [5] it was 93.8 nM; in assay [6], 85.5 nM.
Consider `CN1CCN(C(=O)c2ccc(NC(=O)Nc3ccc(N(C)c4ccnc(Nc5ccc(CS(C)(=O)=O)cc5)n4)cc3)cc2)CC1.Cl` [GW830263A], for which the potency estimated from few doses in [7] was 303 nM; in assay [8], 247 nM; in assay [9], 816 nM; in [10], 1150 nM; in assay [11], 108 nM; in assay [12], 566 nM. The potency estimated from few doses was 2330 nM in assay [13]; 873 nM in assay [14]; 708 nM in assay [15]; 2130 nM in [16]; 357 nM in assay [17].
Take `CN(C)CCOc1ccc(-c2cc(-c3c[nH]nc3-c3ccccn3)ccn2)cc1` [GW835314X]: the potency estimated from few doses is 668 nM in assay [18]; 151 nM in [19]; 1410 nM in assay [20]; 2050 nM in [21]; 176 nM in assay [22]; 145 nM in [23]. The potency estimated from few doses was 161 nM in assay [24]; 55.4 nM in assay [25]; 52.8 nM in assay [26]; 219 nM in [27]; 1800 nM in [28]; 1740 nM in assay [29]. The potency estimated from few doses in [30] is 1.84 nM; in assay [16], 149 nM; in assay [3] (compound concentrations:100 nM and 1000 nM (sheet 'Samples')) it was 679 nM; in assay [31], 1820 nM.
